# Chronic BCR inh: qHTS Assay to Find Inhibitors of Chronic Active B-Cell Receptor Signaling. ABC-DLBCL IkBa-CBG/CBR reporter, luminescence ratio, 4 h. Potency, µM (titrated, usually from 46.1 µM), inactives show top-dose activity change, negative = inhibition, actives largely listed as inhibitors. 340,000 tested, 0.05% active. AID 493014, 2011; active means well fitted inhibition curve with a large enough effect in the signal ratio, with a control signal flat, not every such curve was filed as active; inconclusive means small, poorly fitted or top-dose-only effect, or effect the other way, or a change in a side signal; the % refers to the signal ratio;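 further: plate controls were basal doxycycline-induced cells for no effect and cells given 10 µM MG132 for full effect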
#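 TMD8 ABC-DLBCL cells carrying doxycycline-inducible green luciferase fused to IkappaBalpha plus unfused red luciferase were exposed to compounds (up to 46 uM) for 4 hrs at 37C. Activity came from the overlap-corrected green/red luminescence ratio.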
# aSyn yeast inh: qHTS of alpha-syn Inhibitors; AID 652106, 2013; Yeast expressing alpha-synuclein, growth rescue, BacTiter-Glo, 24 h; Potency, µM (series often up to 46.1 µM), for inactives: at the highest dose growth rescue (activation), hits mostly activators; 370,000 tested, 0.14% active; further: % of control where 0% means no effect; nearly all actives have a fitted effect of over 65% in size
#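 Rescue of yeast growth: cells expressing toxic alpha-synuclein, induced in galactose at OD600 0.02, incubated with compound 24 h at 30 C. ATP luminescence quantified growth; inhibitors of toxicity appear as activators.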
# uPA generation: qHTS for Inhibitors of Cell Surface uPA Generation; cell surface uPA generation assay, qHTS; Potency, µM (series often up to 38.3 µM), for the others: at the highest dose activity change, negative = inhibition, most hits filed as inhibitors; 330,000 tested, 0.31% active; active means well fitted inhibition curve with a large enough effect; inconclusive means small, poorly fitted or top-dose-only effect; inactive means no such curve, though single readings can be large or run the other way; tested in mouse RAW 264.7 cells; further: on the % scale 0 is the no-effect control and ±100 the full control effect; nearly all actives have a fitted effect of over 55% in size
# TDP43 rescue: qHTS of TDP-43 Inhibitors. TDP-43 expressing yeast growth rescue, BacTiter-Glo, 24 h. Potency, µM (titrated, usually from 46.1 µM), without a hit: at the top dose growth rescue (activation), actives largely listed as activators. 410,000 tested, 1.8% active; further: % of control where 0% means no effect; nearly all actives have a fitted effect of over 50% in size
#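 Yeast expressing TDP-43 (pregrown in raffinose, seeded at OD600=0.02 in galactose medium) exposed to compounds 24 hr at 30 deg C. Growth read by BacTiter-Glo luminescence; rescue of toxicity appears as increased signal.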
# Abeta rescue: qHTS for compounds that reverse cellular toxicity of Amyloid beta (A-beta) peptide in yeast: Primary Screen | yeast expressing A-beta42, growth rescue, OD600, 48 h; response scale: 0% DMSO, 100% iron-clioquinol control | Potency, µM (titrated, usually from 46.1 µM), usual class: activators | 410,000 tested, 0.063% active; further: nearly all actives have a fitted effect of over 55% in size
#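 Growth rescue measured by 600 nm absorbance after 48 h yeast culture at 30 C with compound. Values normalized between DMSO and an equimolar ferric chloride plus clioquinol control.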
# FUS yeast rescue: qHTS for Suppressors of FUS Proteinopathy: Primary screen using FUS-linked yeast assay; 390,000 tested, 0.24% active; S. cerevisiae FUS-expressing, growth rescue, OD600, 24 h; AID 1347120, 2019; Potency, µM (highest dose often 76.6 µM), hits mostly activators;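 further: plate controls were DMSO vehicle for no effect and reference control for full effect; nearly all actives have a fitted effect of over 55% in size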
#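 Quantitative HTS measuring growth restoration of FUS-toxic yeast. Galactose-induced cells (OD 0.005) were exposed 24hr at 30C to compounds at several concentrations, then absorbance at 600 nm was recorded.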
# Starred values were filed as active, the others as inactive; i = inactive; ? = inconclusive; . = no result given; [ ] = dose if it differs, or a comment. Only some compounds are listed: those with a hit (about 2.3% of all), similar ones and a draw of the others. Unless noted, the call rests on the fitted dose curve; in most records, active means well fitted curve in the direction sought with a large enough effect; inconclusive means small, poorly fitted or top-dose-only effect, or another doubt; inactive means no such curve, though single readings can be large; an effect the other way counts as inactive or inconclusive. Potency means the concentration at half of the fitted maximal effect.
SMILES,Chronic BCR inh,aSyn yeast inh,uPA generation,TDP43 rescue,Abeta rescue,FUS yeast rescue
CCCCCCSc1ccc([C@H]2N[C@@](C)(C(=O)OC)[C@H]3C(=O)N(C)C(=O)[C@@H]23)cc1,-5.8%,?,-28.0%,?,i,12.6µM*
COc1ccc(CSCC(=O)Nc2ccc(S(=O)(=O)N3CCCCCC3)cc2)cc1,-4.1%,4.2%,-4.5%,17.8µM*,i,.
Cc1cc(NC(c2cccnc2)c2ccc3cccnc3c2O)no1 (stereo unspecified),-0.9%,14.1%,-13.5%,1.8%,i,i
Cc1[nH]c2ccccc2c1C(=O)COC(=O)C1CC(O)CN1S(=O)(=O)c1ccc(Cl)cc1 (stereo unspecified),-3.7%,7.5%,2.1%,-14.4%,i,i
CCc1ccc(S(=O)(=O)NCc2cccn2Cc2cccc(C)c2)cc1,.,.,.,-0.6%,i,i
CCOc1ccc(C(=O)N2CCC(c3nc(-c4ccc(S(=O)(=O)N5CCCC5)cc4)no3)CC2)cc1,.,.,.,16.1%,i,i
COc1cc(OC)c2c(-c3cccc(-c4sccc4C(C)=O)c3)cc(=O)oc2c1,?,2.4%,2.82µM*,?,i,i
CN=C(Nc1cccc(Cl)c1)SC1CC(=O)N(c2ccc(OC)cc2)C1=O (stereo unspecified),?,?,6.6%,29.3%[9.22 µM],8.91µM*,i
C/C(=N\Nc1nccnc1Cl)c1ccc(O)cc1,1.0%,-3.5%,-9.9%,2.7%,i,i
COc1cccc(-n2ccnc2SCC(=O)Nc2cccc3ccccc23)c1,.,.,.,15.8µM*,i,?
N#C/C(=C\c1ccc(O)c(O)c1)C(=O)N1CCCC1,-1.5%,2.8%,?,9.3%,i,i
CCC1CCc2c(sc(NC(=O)c3ccco3)c2C(N)=O)C1 (stereo unspecified),?,-9.0%,-1.3%,12.6µM*,i,i
Cc1cccc2sc(N(Cc3cccnc3)C(=O)C3CCCCC3)nc12,?,.,.,3.55µM*,i,i
Cc1ccc(OCC(=O)NCCCNC(=O)c2cnccn2)cc1C,-13.5%,-0.3%,4.0%,-13.7%,i,i
O=c1oc2ccccc2c(N2CCCC2)c1[N+](=O)[O-],?,-1.3%,1.3%,-23.2%,i,i
Cc1cc(C)n2c(SCC(=O)Nc3ncc(C(F)(F)F)cc3Cl)nnc2n1,-21.7%,-2.7%,-6.6%,-3.4%,i,i
O=C(Nc1ccc2c(c1)OCCO2)c1ccccn1,?,-24.1%,3.55µM*,-31.6%,i,i
Cc1cc(NC(=O)CCS(=O)(=O)c2nc(-c3ccccc3)cc(C(F)(F)F)n2)no1,?,-18.8%,-8.4%,13.7%,i,i
Cc1cc(OCC(=O)NNC(=O)c2cnccn2)cc(C)c1Cl,-5.5%,17.8µM*,-20.5%,?,?,i
CCc1nn(C(C)C(=O)N2CCN(c3ccc(OC)cc3)CC2)c(=O)c2cc3occc3n12 (stereo unspecified),-12.5%,-0.2%,?,31.6µM*,i,i
Cc1ccc(C)c(N2CCN(S(=O)(=O)c3cc(C(=O)Nc4ccccc4C(F)(F)F)ccc3F)CC2)c1,4.4%,.,.,?,3.98µM*,i
CCOc1ccc(N(CC(=O)N2CCCC2)S(=O)(=O)c2ccc(Cl)cc2)cc1,-0.3%,-2.2%,2.7%,-16.8%,i,i
CC1(C)CC(=O)C=C(NC2=CC3OC(c4ccccc4)OCC3OC2=O)C1 (stereo unspecified),?,12.6µM*,-9.8%,12.6µM*,i,.
O=C(O)c1ccc(NCc2cccnc2)cc1,3.5%,3.0%,-0.4%,-6.1%,i,i

# Screening data from PubChem BioAssay.
